Screening results deposited in PubChem by several laboratories.
CYP2C9 act = CYP2C9 (human) activation. 96,000 compounds, 1.4% hits. recombinant CYP2C9, luciferin-H conversion, luminescence; stronger effect = higher value; factor 1 = untreated enzyme, 0 = blocked. P11712. activation factor at 5 µM. AID 1024;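 active = activation factor of 2 or more for CYP2C9 at a 5 µM dose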;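 also: 0 = sulfaphenazole-blocked wells and 1 = vehicle-only wells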
Target sequence (P11712 whole entry, looked up): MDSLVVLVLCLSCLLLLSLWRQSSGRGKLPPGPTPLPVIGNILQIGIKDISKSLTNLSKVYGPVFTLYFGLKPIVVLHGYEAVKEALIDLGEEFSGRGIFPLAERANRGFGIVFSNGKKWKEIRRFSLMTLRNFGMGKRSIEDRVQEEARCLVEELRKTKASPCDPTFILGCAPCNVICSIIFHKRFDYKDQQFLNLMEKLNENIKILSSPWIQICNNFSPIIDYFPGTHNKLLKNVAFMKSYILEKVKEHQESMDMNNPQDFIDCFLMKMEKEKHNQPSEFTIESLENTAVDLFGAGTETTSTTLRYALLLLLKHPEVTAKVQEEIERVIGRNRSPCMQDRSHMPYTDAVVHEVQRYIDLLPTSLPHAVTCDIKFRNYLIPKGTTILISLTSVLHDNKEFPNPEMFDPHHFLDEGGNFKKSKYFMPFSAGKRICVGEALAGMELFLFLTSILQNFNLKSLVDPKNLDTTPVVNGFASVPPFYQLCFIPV
CYP2C19 activ = activators of human cytochrome P450 2C19. recombinant CYP2C19, luciferin-H EGE luminescence; stronger effect = higher value; 0 = fully inhibited enzyme, 1 = untreated enzyme. activation factor at 5 µM. 96,000 tested, under 10 active. AID 1025;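 active = activation factor of at least 2 at 5 µM in the primary screen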;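 also: 0 = wells with 2.5 mM tranylcypromine and 1 = vehicle-only wells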
CYP2C19 inh = human CYP2C19 inhibition. P33261. CYP2C19 Supersomes, luciferin-H EGE luminescence, 30 min. inhibition, % at 5 µM. 96,000 compounds, 21% hits. AID 778;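 active = CYP2C19 inhibition above a set limit at 5 µM in the primary screen, cut at about 50% in these data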;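 also: plate controls were negative control wells for no effect and 2.5 mM tranylcypromine positive control for full effect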
D1 mod = D1 dopamine receptor (human) allosteric modulation; P21728; 58,000 compounds, 5.9% hits; AID 641; B-score at 10 µM; HEK293 D1, CRE-luciferase, dopamine EC30 potentiation; actives deviate in either direction;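 active = luminescence count or its row- and column-corrected plate score outside the 99.7% band of the plate's sample wells, on either side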
CYP2C9 inhib = human CYP2C9 inhibition; 96,000 compounds, 20% hits; P11712; AID 777; inhibition, % at 5 µM; CYP2C9 Supersomes, luciferin-H conversion, luminescence;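 active = blocking of liver enzyme CYP2C9 beyond about 50% at 5 µM, limit read from the data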
hDAT+cocaine = human DAT dopamine uptake with cocaine, either direction; B-score at 10 µM; LLC-PK1 hDAT cells, [14C]-dopamine uptake with cocaine IC80; actives deviate in either direction; 110,000 compounds, 1.3% hits; AID 449768;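 active = Z score or B-score, a plate-position-corrected score, falls beyond the plate's 99.7% confidence bounds, in either direction; inactive = both scores lie inside the 99.7% bounds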;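 also: scored against the spread of the other compound wells on the same plate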
* = called active by the depositor. Sampled rows, rich in hits. Any-hit rate of the full collection: about 28%.

What do the screens show for `CCCN(CCC)S(=O)(=O)c1ccc(NC(=O)Cc2cccs2)cc1`?
CYP2C9 act: 0.2; CYP2C19 activ: 0.5; CYP2C19 inh: 50*; CYP2C9 inhib: 84*; hDAT+cocaine: -0.31

How did CC(=O)n1nc(-c2cccnc2)nc1N do in these assays?
CYP2C9 act: 0.9; CYP2C19 activ: 0.9; CYP2C19 inh: 7; CYP2C9 inhib: 8; hDAT+cocaine: 0.71

How did Cc1cc(C)nc(NC(=O)CSc2nnnn2-c2ccccc2)n1 do in these assays?
CYP2C9 act: 1.5; CYP2C19 activ: 0.5; CYP2C19 inh: 52*; D1 mod: 0.045; CYP2C9 inhib: -45; hDAT+cocaine: -0.43

How did COC(=O)c1ccccc1NC(=O)CSc1nc2c(c(=O)n(C)c(=O)n2C)n1C do in these assays?
D1 mod: 0.57

Results for COc1ccccc1CN(Cc1nc2ccccc2c(=O)[nH]1)S(=O)(=O)c1ccc(C)cc1 ?
CYP2C9 act: 0.3; CYP2C19 activ: 0.3; CYP2C19 inh: 70*; CYP2C9 inhib: 74*; hDAT+cocaine: -1.6

What do the screens show for `CN1c2ccccc2-c2nc3ccccc3n2C1c1ccncc1` (stereo not drawn)?
CYP2C9 act: 0; CYP2C19 activ: 0; CYP2C19 inh: 96*; D1 mod: -0.39; CYP2C9 inhib: 95*; hDAT+cocaine: 0.13

How did C/C(CCc1ccc2c(c1)OCO2)=N\N=C(/N)SC1CC(=O)N(c2ccccc2F)C1=O (stereo not drawn) do in these assays?
CYP2C9 act: 0.3; CYP2C19 activ: 0.8; CYP2C19 inh: 21; CYP2C9 inhib: 74*; hDAT+cocaine: -0.02

How did CC1CCCCN1S(=O)(=O)c1ccc(S(=O)(=O)NCCc2ccncc2)cc1 (stereo not drawn) do in these assays?
hDAT+cocaine: -0.0024

How did COc1ccc(S(=O)(=O)n2nc(OC(=O)c3ccc(C)cc3)cc2N)cc1 do in these assays?
CYP2C9 act: 0.2; CYP2C19 activ: 1; CYP2C19 inh: 1; D1 mod: -1.6; CYP2C9 inhib: 81*; hDAT+cocaine: 0.026

What do the screens show for `COCCn1c(SCC#N)nnc1-c1ccccc1O`?
CYP2C9 act: 1.2; CYP2C19 activ: 0.6; CYP2C19 inh: 39; CYP2C9 inhib: -22; hDAT+cocaine: -0.21

What do the screens show for `CC1CCCC(C)N1C(=O)c1ccccc1Nc1ccc(SC(F)F)cc1` (stereo not drawn)?
CYP2C9 act: 0.7; CYP2C19 activ: 0.8; CYP2C19 inh: 22; CYP2C9 inhib: 25; hDAT+cocaine: -0.57

Results for CCCCCn1c(NC2CCCCC2)nc2c1c(=O)[nH]c(=O)n2C ?
D1 mod: 5.7*; hDAT+cocaine: 2.9*

Results for COc1ccc(OC)c(NC(=O)Cc2coc3cc(C)cc(C)c23)c1 ?
CYP2C9 act: 0.4; CYP2C19 activ: 0.2; CYP2C19 inh: 75*; CYP2C9 inhib: 55*; hDAT+cocaine: -0.073

Results for COc1ccc([N+](=O)[O-])cc1NCc1ccccc1C ?
CYP2C9 act: 0.3; CYP2C19 activ: 0.3; CYP2C19 inh: 68*; CYP2C9 inhib: 69*; hDAT+cocaine: -0.079

Results for Clc1ccc(CSc2snnc2-c2ccccc2)cc1 ?
CYP2C9 act: 0.6; CYP2C19 activ: 1.1; CYP2C19 inh: -10; CYP2C9 inhib: 43; hDAT+cocaine: 0.029

Results for Cc1ccc(SCCNC(=S)Nc2cc(C)ccc2C)cc1 ?
CYP2C9 act: 0.6; CYP2C19 activ: 0.5; CYP2C19 inh: 54*; CYP2C9 inhib: 42; hDAT+cocaine: 1.3

How did CCC(=O)NC(=S)Nc1cccc(NC(=O)c2ccccc2Cl)c1 do in these assays?
CYP2C9 act: 1; CYP2C19 activ: 0.8; CYP2C19 inh: 17; CYP2C9 inhib: -2; hDAT+cocaine: -0.42

What do the screens show for `Cc1cc(C(C)(C)C)cc(S(=O)(=O)NCCO)c1C`?
CYP2C9 act: 3*; CYP2C19 activ: 0.6; CYP2C19 inh: 42; D1 mod: -0.011; CYP2C9 inhib: -197; hDAT+cocaine: -0.9

Results for Cc1ccccc1NC(=O)CSCC(=O)Nc1ccccc1C ?
CYP2C9 act: 0.6; CYP2C19 activ: 0.3; CYP2C19 inh: 72*; CYP2C9 inhib: 40; hDAT+cocaine: 0.25

How did COC(=O)CN(C#N)c1nc(NC(C)C)nc(OC)n1 do in these assays?
hDAT+cocaine: -0.94

How did CCN(CC)C(=O)CN(c1ccc2c(c1)OCO2)S(C)(=O)=O do in these assays?
CYP2C9 act: 1; CYP2C19 activ: 0.7; CYP2C19 inh: 27; CYP2C9 inhib: 4; hDAT+cocaine: 0.92

How did O=S(=O)(c1ccc(-c2csc(=Nc3ccccc3)n2CCCN2CCOCC2)cc1)N1CCOCC1 do in these assays?
CYP2C9 act: 0.6; CYP2C19 activ: 0.4; CYP2C19 inh: 56*; CYP2C9 inhib: 36; hDAT+cocaine: 1.4

What do the screens show for `O=C(CSc1nc2ccccc2o1)Nc1ccc(N2CCOCC2)cc1`?
CYP2C9 act: 0.8; CYP2C19 activ: 0.8; CYP2C19 inh: 22; D1 mod: -0.72; CYP2C9 inhib: 24; hDAT+cocaine: -1.1

How did O=C(O)CCc1ccc(S(=O)(=O)N2CCOCC2)cc1 do in these assays?
CYP2C9 act: 1; CYP2C19 activ: 1; CYP2C19 inh: 4; CYP2C9 inhib: 4; hDAT+cocaine: 0.0069

Results for Cc1nn(Cc2ccc(Cl)cc2Cl)c(C)c1NC(=O)c1sc2ccccc2c1Cl ?
CYP2C9 act: 0.9; CYP2C19 activ: 1; CYP2C19 inh: 2; CYP2C9 inhib: 8; hDAT+cocaine: 0.55

How did COc1ccc(/C=C/C(=O)c2nc3ccccc3n2CC(=O)c2ccc(OC)cc2)cc1 do in these assays?
CYP2C9 act: 0.7; CYP2C19 activ: 0.6; CYP2C19 inh: 39; CYP2C9 inhib: 28; hDAT+cocaine: 0.65

Results for COc1ccc(S(=O)(=O)N(C)CC(=O)O)c2ccccc12 ?
CYP2C9 act: 0.7; CYP2C19 activ: 0.9; CYP2C19 inh: 8; D1 mod: -0.23; CYP2C9 inhib: 28; hDAT+cocaine: 1.4

Results for O=C(NCCO)c1ccc2c(c1)S(=O)(=O)c1ccccc1C2=O ?
CYP2C9 act: 1.1; CYP2C19 activ: 1.1; CYP2C19 inh: -10; D1 mod: 0.59; CYP2C9 inhib: -8; hDAT+cocaine: 0.054

Results for Cc1ccc(NC2=C(N3CCCCC3)C(=O)c3ccccc3C2=O)cc1 ?
CYP2C9 act: 0.7; CYP2C19 activ: 0.6; CYP2C19 inh: 43; CYP2C9 inhib: 28; hDAT+cocaine: 0.49

What do the screens show for `Cc1sc(NC(=O)c2ccco2)c(C(c2ccncc2)N2CCOCC2)c1C` (stereo not drawn)?
CYP2C9 act: 0.2; CYP2C19 activ: 0.3; CYP2C19 inh: 67*; D1 mod: -1; CYP2C9 inhib: 81*; hDAT+cocaine: 0.94
